{
  "source": "PubChem BioAssay (NCATS)",
  "note": "Records with an inconclusive call do not appear. Activity calls are given as the source filed them. Calls follow the shape of the dose curve; as a rule, active = well fitted cell-killing curve with a large enough effect; inconclusive = small, poorly fitted or top-dose-only effect, or effect the other way; inactive = no such curve, though single readings can be large or run the other way. Potency is read from the fitted curve at half-maximal effect.",
  "data": [
    {"experiment": "Quantitative High-Throughput drug screen in 47 multiple myeloma cell lines against the NCATS MIPE library collection: U266_ATCC cell viability assay (AID 1919864); also: nearly all actives have a fitted effect of over 35% in size", "details": "U266 myeloma viability, CellTiter-Glo ATP luminescence, 48 h; series mostly up to 45.8 µM", "description": "PI: Beverly A. Mock Ph.D.\nLaboratory of Cancer Biology and Genetics,\nCenter for Cancer Research, National Cancer Institute,\nNational Institute of Health, Bethesda, Maryland\nDrug resistance and disease progression are common in multiple myeloma (MM) patients, underscoring the need for new therapeutic combinations. […] We hypothesized that effective combinations would reduce MYC expression and enhance p16 activity. […] These preclinical data identify potentially useful drug combinations for evaluation in drug-resistant MM and reveal potential mechanisms of combined drug sensitivity.\nDescribed herein is the primary MIPE qHTS used to cherrypick compounds. Validated compounds were then further tested for potential synergistic activiy.\n[1] Peat TJ, Gaikwad SM, Dubois W, Gyabaah-Kessie N, Zhang S, Gorjifard S, Phyo Z, Andres M, Hughitt VK, Simpson RM, Miller MA, Girvin AT, Taylor A, Williams D, D'Antonio N, Zhang Y, Rajagopalan A, Flietner E, Wilson K, Zhang X, Shinn P, Klumpp-Thomas C, McKnight C, Itkin Z, Chen L, Kazandijian D, Zhang J, Michalowski AM, Simmons JK, Keats J, Thomas CJ, Mock BA. Drug combinations identified by high-throughput screening promote cell cycle transition and upregulate Smad pathways in myeloma. Cancer Lett. 2023 Aug 1;568:216284. doi: 10.1016/j.canlet.2023.216284. Epub 2023 Jun 24. PMID: 37356470; PMCID: PMC10408729.\nSEQUENCE No. (e.g., 1, 2, 3, etc.); […] (e.g., Cells, Incubation, Reagent, etc.); VALUE and DESCRIPTION.\n1; Cells; 5 uL; white, solid bottom 1536-well Greiner assay plate.\n2; Compounds; 23 nL; Kalypsis pin tool (Wako USA) equipped with a 1536-well pin head to transfer to the assay plates.\n3; Incubation; 48 hours; 37C incubation.\n4; Reagent;5uL; CellTiter Glo (Promega).\n5; Detector; 425V; Luminescence; Viewlux PerkinElmer.\nNOTES (numbers refer to Sequence numbers above)\n1. The cell-based screening methods employed in this study were like those previously published. Briefly, the corresponding myeloma cell lines were screened in 1,536-well plates with 500 cells, 5-uL per well for inhibition of cell viability (assessed by measuring ATP levels with CellTiterGlo).\n2. NCATS MIPE 4.0 library of approved and investigational drugs were added using the Kalypsis pin tool. Wells treated with DMSO only for 100% viability and media only for 0% viability were used as controls.\n3. The assay plates were covered and incubated for 48 hours in a 37C, 5% CO2 incubator with controlled humidity.\n4. After 48 hours, CellTilter-GloTM luminescent substrate mix (Promega) reagent was added to the assay plate and plates we incubated for 5 min at room temperature.\n5. Signal was measured as median relative luminescence units on a ViewLux (PerkinElmer) multiplate reader.\n[1] Heske CM, Davis MI, Baumgart JT, Wilson K, Gormally MV, Chen L, Zhang X, Ceribelli M, Duveau DY, Guha R, Ferrer M, Arnaldez FI, Ji J, Tran HL, Zhang Y, Mendoza A, Helman LJ, Thomas CJ. Matrix Screen Identifies Synergistic Combination of PARP Inhibitors and Nicotinamide Phosphoribosyltransferase (NAMPT) Inhibitors in Ewing Sarcoma. Clin Cancer Res. 2017 Dec 1;23(23):7301-7311. doi: 10.1158/1078-0432.CCR-17-1121. Epub 2017 Sep 12. PMID: 28899971; PMCID: PMC6636827.", "values": [
      {"smiles": "O=c1[nH]c2ccccc2n1CCCN1CCC(n2c(=O)[nH]c3cc(Cl)ccc32)CC1", "Potency": "inactive"},
      {"smiles": "CNCC(O)c1ccc(O)cc1", "note": "(stereo not drawn)", "Potency": "inactive"},
      {"smiles": "CN(C)[C@@H]1C(=O)C(C(N)=O)=C(O)[C@@]2(O)C(=O)C3=C(O)c4c(O)cccc4[C@@](C)(O)[C@H]3C[C@@H]12", "Potency": "inactive"},
      {"smiles": "COc1ccc(C(=O)c2c(C)n(CCN3CCOCC3)c3ccccc23)cc1", "Potency": "inactive"},
      {"smiles": "COC[C@H]1OC(=O)c2coc3c2[C@@]1(C)C1=C(C3=O)C2CCC(=O)[C@@]2(C)C[C@H]1OC(C)=O", "note": "(stereo partly drawn)", "Potency": "20.9 µM (active)"},
      {"smiles": "NCC1(CC(=O)O)CCCCC1", "Potency": "inactive"},
      {"smiles": "O=C(O)C(=O)c1cn(Cc2ccccc2)c2ccc(-c3ccc(OC(F)(F)F)cc3)cc12", "Potency": "23.5 µM (active)"},
      {"smiles": "C[C@@H]1O[C@@H](O[C@H]2C[C@@H](O)[C@]3(CO)[C@H]4[C@H](O)C[C@]5(C)[C@@H](C6=CC(=O)OC6)CC[C@]5(O)[C@@H]4CC[C@]3(O)C2)[C@H](O)[C@H](O)[C@H]1O", "Potency": "0.0209 µM (active)"},
      {"smiles": "C[C@@H]1[C@@H](CC(C[C@H]2O[C@@H]3O[C@]4(C)CC[C@@H]5[C@H](C)CC[C@@H]([C@H]2C)[C@@]35OO4)C[S+](=O)([O-])c2ccc(COC(=O)N(C)C)cc2)O[C@@H]2O[C@]3(C)CC[C@H]4[C@H](C)CC[C@@H]1[C@@]24OO3", "note": "(stereo partly drawn)", "Potency": "0.372 µM (active)"},
      {"smiles": "CC(C)CC(N(C)C)C1(c2ccc(Cl)cc2)CCC1", "note": "(stereo not drawn)", "Potency": "4.18 µM (active)"},
      {"smiles": "COC1(CS(=O)c2ccccc2)CCN(CCc2c[nH]c3ccc(F)cc23)CC1", "note": "(stereo not drawn)", "Potency": "inactive"},
      {"smiles": "Cc1cc(SCc2sc(-c3ccc(C(F)(F)F)c(F)c3)nc2C)ccc1OCC(=O)O", "Potency": "18.7 µM (active)"},
      {"smiles": "N[C@@H](Cc1ccc(N(CCCl)CCCl)cc1)C(=O)O", "Potency": "16.6 µM (active)"},
      {"smiles": "C#CCN(C)[C@H](C)Cc1ccccc1", "Potency": "inactive"},
      {"smiles": "CCCC(C)(COC(N)=O)COC(=O)NC(C)C", "note": "(stereo not drawn)", "Potency": "inactive"},
      {"smiles": "CC(O)(CS(=O)(=O)c1ccc(F)cc1)C(=O)Nc1ccc(C#N)c(C(F)(F)F)c1", "note": "(stereo not drawn)", "Potency": "0.743 µM (active)"},
      {"smiles": "CNC(=O)c1ccc(N2C(=S)N(c3ccc(C#N)c(C(F)(F)F)c3)C(=O)C23CCC3)cc1F", "Potency": "8.33 µM (active)"},
      {"smiles": "Cc1sc2c(c1C)C(c1ccc(Cl)cc1)=N[C@@H](CC(=O)OC(C)(C)C)c1nnc(C)n1-2", "Potency": "0.148 µM (active)"},
      {"smiles": "CNC(=O)N1N=C(c2ccc(N)cc2)c2cc3c(cc2CC1C)OCO3", "note": "(stereo not drawn)", "Potency": "3.72 µM (active)"},
      {"smiles": "CC1=C2C[C@@H]3[C@@H](CC=C4C[C@@H](O)CC[C@@]43C)[C@@H]2CC[C@]12O[C@H]1C[C@H](C)CN[C@H]1[C@H]2C", "Potency": "20.9 µM (active)"},
      {"smiles": "C=C(C)[C@H]1Cc2c(ccc3c2O[C@@H]2COc4cc(OC)c(OC)cc4[C@@H]2C3=O)O1", "Potency": "0.332 µM (active)"},
      {"smiles": "O=C1CC[C@@]2(O)[C@H]3Cc4ccc(O)c5c4[C@@]2(CCN3CC2CC2)[C@H]1O5", "Potency": "inactive"},
      {"smiles": "CN(C)CCc1ccc(O)cc1", "Potency": "inactive"}
    ]}
  ]
}
